ChEMBL document CHEMBL3988442, “University of Dundee, Small-Polar-MMV Screening Library” (2021)

These compounds were tested against T1, Aspartate--tRNA(Asp/Asn) ligase (Mycobacterium tuberculosis (strain ATCC 25618 / H37Rv)) (UniProt P9WFW3) (assay: Assay for Asp RNA synthetase-1 from Mycobacterium tuberculosis). Settings: 30 µM.
T1 sequence (whole entry): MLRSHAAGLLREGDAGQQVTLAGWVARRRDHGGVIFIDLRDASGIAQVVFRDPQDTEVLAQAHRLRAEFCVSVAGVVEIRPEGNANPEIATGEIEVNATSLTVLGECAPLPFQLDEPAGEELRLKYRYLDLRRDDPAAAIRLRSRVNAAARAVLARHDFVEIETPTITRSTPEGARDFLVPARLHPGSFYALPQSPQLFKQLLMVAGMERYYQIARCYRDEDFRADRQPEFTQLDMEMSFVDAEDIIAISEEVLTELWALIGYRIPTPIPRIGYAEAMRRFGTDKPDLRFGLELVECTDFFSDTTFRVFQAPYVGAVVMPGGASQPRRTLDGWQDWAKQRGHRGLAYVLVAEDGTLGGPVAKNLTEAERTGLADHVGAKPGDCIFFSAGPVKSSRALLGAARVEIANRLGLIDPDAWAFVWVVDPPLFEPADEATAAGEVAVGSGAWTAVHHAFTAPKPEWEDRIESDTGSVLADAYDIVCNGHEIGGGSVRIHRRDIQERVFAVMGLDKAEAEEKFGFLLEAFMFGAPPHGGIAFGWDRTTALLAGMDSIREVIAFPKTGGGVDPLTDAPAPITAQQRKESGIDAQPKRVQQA
Format: functional
Design: scale not given: in the data most compounds retested in dose-response had high values

Row | SMILES | Percent Effect [%]
1 | c1cn(Cc2nnc(C3CCN(c4nccs4)CC3)n2C2CC2)cn1 | -3.69
2 | Cc1cc(CN(C)C2CCCN(c3cccnn3)C2)on1 (stereo not given) | 0.172
3 | COCc1nc2n(n1)CCCC2Nc1nc(C2CC2)ns1 (stereo not given) | 0.0804
4 | Cc1nn(C)c(C)c1C1COCCN1c1ncnc2sccc12 (stereo not given) | 0.54
5 | O=C(CCc1c[nH]cn1)N1CC[C@@H](c2ccc3ccccc3c2)[C@H](O)C1 | -0.632
6 | CCSCCC(=O)Nc1ncn(Cc2cccnc2)n1 | -2.31
7 | CS(=O)(=O)NCC(=O)NC1CCc2nccn2C1 (stereo not given) | 2.91
8 | Cc1cnn(C2CN(Cc3ccc4c(c3)OCCO4)C2)c1 | 2.19
9 | O=C1N(Cc2cccc(F)c2F)CCCC1(O)CNC1CCCC1 (stereo not given) | -0.655
10 | Cc1c[nH]c(CN(C)C(=O)c2cccc(CCC(C)(C)O)c2)n1 | -1
11 | Cc1cnn(Cc2cc(F)ccc2F)c1NC(=O)C1COCCO1 (stereo not given) | -0.287
12 | OC1(CN2CCCC2)CCCN(Cc2ccc(F)cc2Cl)C1 (stereo not given) | 4.15
13 | CCSCCC(=O)Nc1ncn(CC(=O)NCc2ccccc2)n1 | -2.33
14 | Cn1cc(CNc2ncnc3c2CCN(Cc2ccsc2)CC3)cn1 | 1.05
15 | CSC(C)(C)CNC(=O)NC1CCN(C)CC1 | -4.75
16 | O=C(c1cncc(N2CCC(O)(CO)CC2)n1)N1CCCC1 | -3.27
17 | Cc1nc2c(c(C)c1CC(=O)Nc1ccc(Cl)cc1)c(=O)[nH]n2C | -4.86
18 | CC(=O)Nc1cc(C(=O)N2CCOCC2c2ccc(C)o2)ccc1F (stereo not given) | -5.67
19 | CCOc1cccc(C(C)NCc2ccc(OC)c(OC)c2OC)c1 (stereo not given) | -1.94
20 | Cn1nccc1C(=O)N1CCOC(Cc2cccc(C(F)(F)F)c2)C1 (stereo not given) | -2.91

Row | SMILES | Percent Effect [%]
21 | CCc1cc(N2CCCNCC2)n2nc(C)c(C)c2n1 | -1.41
22 | COc1cc(CNC(=O)NCCCF)cc(Br)c1OC | -0.885
23 | c1cnn(CC2CCCCN2c2ncnc3sccc23)c1 (stereo not given) | 2.59
24 | FC(F)(F)COCCN1CCCC(c2noc(C3CC3)n2)C1 (stereo not given) | -0.517
25 | O=C(Nc1cccc(OCc2ccc(F)cc2)c1)C1COCCO1 (stereo not given) | -1.28
26 | Cc1nn(C)cc1C(=O)N1C[C@H]2CC[C@@H]1CN(S(=O)(=O)N(C)C)C2 | 1.62
27 | O=c1oc(-c2cccs2)nn1CC(O)c1ccccc1 (stereo not given) | 1.71
28 | Cc1ccc(CN2CCN(CC3CC3)[C@@H]3CS(=O)(=O)C[C@@H]32)cc1C | -3.05
29 | N#Cc1ccc(C2CC(=O)Nc3c2cnn3C2CCCC2)cc1 (stereo not given) | -5.3
30 | CSC(C)(C)CNC(=O)NC1CCSCC1 | 0.103
31 | COc1ccccc1CN1C(=O)O[C@@H]2CN(c3nccs3)C[C@@H]21 | -1.39
32 | O=C(NC1(c2nnn(Cc3ccncc3)n2)CCCC1)c1ccccc1 | -0.678
33 | c1cn(Cc2nnc(C3CCN(C4CCOCC4)CC3)n2C2CC2)cn1 | -3.53
34 | CC(C)(C)N1CC(C(=O)N2CCN(CCc3ccccc3)CC2)CC1=O (stereo not given) | 0.448
35 | CCn1nc(C)c(CNC(=O)c2cn(CC3CCCO3)nn2)c1C (stereo not given) | -4.13
36 | CCCC(=O)NCc1cc(Br)c(OC)c(OC)c1 | -0.862
37 | Cc1cc(S(=O)(=O)N2CCCc3cc(F)cc(F)c32)sc1C(=O)O | -0.908
38 | CC(C)CN1CCc2[nH]cnc2C12CCN(C(=O)c1cccnc1)CC2 | 1.3
39 | CC(NC(=O)NCCCn1cccn1)c1cccnc1 (stereo not given) | -3.83
40 | O=C(COc1cccc(Br)c1)N1CCN(c2nccs2)CC1 | 1.41
